Among all 5,500 compounds or so, about 2,000 (36%) were called active. Roughly 18% stayed inconclusive and do not appear here. No stated cut-off is given here; in the data, active means normalized growth mostly below about 0.91 (no sharp cut-off); inconclusive means no clear call, values can overlap the other calls; inactive means mostly above about 0.92. The list shows a part of the results.
Assay: chemical genetic growth profiling, strain panel (AID 1159580);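 further: tested at 20 µM; growth read once vehicle control cultures reached saturation at 30 °C; 1 = growth at the plate median or of vehicle wells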
Conditions: growth OD

Measured: normalized growth

C[C@@H]1O[C@@H](O[C@H]2CC[C@]3(C=O)C4CC[C@]5(C)[C@@H](C6=CC(=O)OC6)CC[C@]5(O)C4CC[C@]3(O)C2)[C@H](O)[C@H](O)[C@H]1O (stereo not given in full)
inactive: S. cerevisiae deletion strains, locus YJR066W, strain TOR1, stronger effect = lower value 0.953 | S. cerevisiae deletion strains, locus YJR075W, strain HOC1, stronger effect = lower value 0.989 | S. cerevisiae deletion strains, locus YKL009W, strain mrt4, stronger effect = lower value 1.05 | S. cerevisiae deletion strains, locus YKL068W, stronger effect = lower value 0.991 | S. cerevisiae deletion strains, locus YKL085W, strain MDH1 (second series), stronger effect = lower value 0.999 | S. cerevisiae deletion strains, locus YKL085W, strain MDH1, stronger effect = lower value 0.999 | S. cerevisiae deletion strains, locus YKL160W, strain elf1, stronger effect = lower value 1.01 | S. cerevisiae deletion strains, locus YKL190W, strain CNB1, stronger effect = lower value 0.988 | S. cerevisiae deletion strains, locus YKR001C, strain vps1, stronger effect = lower value 0.995 | S. cerevisiae deletion strains, locus YKR026C, strain gcn3, stronger effect = lower value 0.997 | S. cerevisiae deletion strains, locus YKR091W, strain srl3, stronger effect = lower value 0.997 | S. cerevisiae deletion strains, locus YLL001W, strain dnm1, stronger effect = lower value 1.01 | S. cerevisiae deletion strains, locus YLL026W, stronger effect = lower value 0.995 | S. cerevisiae deletion strains, locus YLL041C, strain sdh2, stronger effect = lower value 1 | S. cerevisiae deletion strains, locus YLR027C, strain aat2, stronger effect = lower value 0.999 | S. cerevisiae deletion strains, locus YLR039C, strain RIC1, stronger effect = lower value 0.977 | S. cerevisiae deletion strains, locus YLR058C, strain SHM2, stronger effect = lower value 0.981 | S. cerevisiae deletion strains, locus YLR102C, strain apc9, stronger effect = lower value 0.997 | S. cerevisiae deletion strains, locus YLR113W, strain HOG1, stronger effect = lower value 0.952 | S. cerevisiae deletion strains, locus YLR221C, strain rsa3, stronger effect = lower value 1.01 | S. cerevisiae deletion strains, locus YLR258W, strain gsy2, stronger effect = lower value 0.991 | S. cerevisiae deletion strains, locus YLR262C, strain YPT6 (second series), stronger effect = lower value 1.01 | S. cerevisiae deletion strains, locus YLR262C, strain YPT6, stronger effect = lower value 0.914 | S. cerevisiae deletion strains, locus YLR268W, strain sec22, stronger effect = lower value 1.01 | S. cerevisiae deletion strains, locus YLR320W, strain mms22, stronger effect = lower value 0.989 | S. cerevisiae deletion strains, locus YLR330W, strain CHS5, stronger effect = lower value 1 | S. cerevisiae deletion strains, locus YLR342W, strain FKS1 (second series), stronger effect = lower value 1.06 | S. cerevisiae deletion strains, locus YLR342W, strain FKS1, stronger effect = lower value 0.999 | S. cerevisiae deletion strains, locus YLR357W, strain rsc2, stronger effect = lower value 0.959 | S. cerevisiae deletion strains, locus YLR370C, strain arc18, stronger effect = lower value 1.01 | S. cerevisiae deletion strains, locus YLR371W, strain rom2, stronger effect = lower value 0.978 | S. cerevisiae deletion strains, locus YLR384C, strain iki3, stronger effect = lower value 0.987 | S. cerevisiae deletion strains, locus YLR418C, strain cdc73, stronger effect = lower value 0.964 | S. cerevisiae deletion strains, locus YML016C, strain PPZ1, stronger effect = lower value 0.995 | S. cerevisiae deletion strains, locus YML032C, strain rad52, stronger effect = lower value 0.991 | S. cerevisiae deletion strains, locus YML120C, strain ndi1, stronger effect = lower value 0.994 | S. cerevisiae deletion strains, locus YML124C, strain tub3, stronger effect = lower value 0.983 | S. cerevisiae deletion strains, locus YMR058W, strain fet3, stronger effect = lower value 1 | S. cerevisiae deletion strains, locus YMR078C, strain ctf18, stronger effect = lower value 0.976 | S. cerevisiae deletion strains, locus YMR125W, strain sto1, stronger effect = lower value 0.969 | S. cerevisiae deletion strains, locus YMR129W, stronger effect = lower value 0.998 | S. cerevisiae deletion strains, locus YMR205C, strain PFK2, stronger effect = lower value 0.954 | S. cerevisiae deletion strains, locus YMR223W, strain ubp8, stronger effect = lower value 0.962 | S. cerevisiae deletion strains, locus YMR231W, strain pep5, stronger effect = lower value 0.998 | S. cerevisiae deletion strains, locus YMR307W, strain GAS1, stronger effect = lower value 0.977 | S. cerevisiae deletion strains, locus YNL067W, strain RPL9B, stronger effect = lower value 0.975 | S. cerevisiae deletion strains, locus YNL071W, strain lat1, stronger effect = lower value 1 | S. cerevisiae deletion strains, locus YNL183C, strain NPR1, stronger effect = lower value 0.965 | S. cerevisiae deletion strains, locus YNL209W, strain ssb2, stronger effect = lower value 1 | S. cerevisiae deletion strains, locus YNL233W, strain BNI4, stronger effect = lower value 0.999 | S. cerevisiae deletion strains, locus YNL248C, strain rpa49, stronger effect = lower value 1.01 | S. cerevisiae deletion strains, locus YNL250W, strain rad50, stronger effect = lower value 0.993 | S. cerevisiae deletion strains, locus YNL271C, strain bni1, stronger effect = lower value 0.985 | S. cerevisiae deletion strains, locus YNL298W, strain CLA4, stronger effect = lower value 1 | S. cerevisiae deletion strains, locus YNL307C, strain MCK1, stronger effect = lower value 0.992 | S. cerevisiae deletion strains, locus YNL322C, strain KRE1 (second series), stronger effect = lower value 1.01 | S. cerevisiae deletion strains, locus YNL322C, strain KRE1, stronger effect = lower value 0.994 | S. cerevisiae deletion strains, locus YNR049C, strain mso1, stronger effect = lower value 1.01 | S. cerevisiae deletion strains, locus YNR052C, strain pop2, stronger effect = lower value 0.998 | S. cerevisiae deletion strains, locus YOL006C, strain TOP1, stronger effect = lower value 1.12 | S. cerevisiae deletion strains, locus YOL012C, strain htz1 0.98 | S. cerevisiae deletion strains, locus YOL147C, strain pex11, stronger effect = lower value 0.998 | S. cerevisiae deletion strains, locus YOR001W, strain rrp6, stronger effect = lower value 1 | S. cerevisiae deletion strains, locus YOR061W, strain CKA2, stronger effect = lower value 0.973 | S. cerevisiae deletion strains, locus YOR069W, strain VPS5, stronger effect = lower value 1 | S. cerevisiae deletion strains, locus YOR070C, strain gyp1, stronger effect = lower value 0.999 | S. cerevisiae deletion strains, locus YOR080W, strain dia2, stronger effect = lower value 0.988 | S. cerevisiae deletion strains, locus YOR083W, strain WHI5, stronger effect = lower value 1.01 | S. cerevisiae deletion strains, locus YOR106W, strain vam3, stronger effect = lower value 0.998 | S. cerevisiae deletion strains, locus YOR136W, strain idh2, stronger effect = lower value 1 | S. cerevisiae deletion strains, locus YOR144C, strain elg1, stronger effect = lower value 0.993 | S. cerevisiae deletion strains, locus YOR184W, strain ser1, stronger effect = lower value 0.975 | S. cerevisiae deletion strains, locus YOR231W, strain MKK1, stronger effect = lower value 0.996 | S. cerevisiae deletion strains, locus YOR265W, strain rbl2, stronger effect = lower value 0.999 | S. cerevisiae deletion strains, locus YOR270C, strain vph1, stronger effect = lower value 1.02 | S. cerevisiae deletion strains, locus YOR290C, strain snf2, stronger effect = lower value 0.994 | S. cerevisiae deletion strains, locus YOR316C, strain cot1, stronger effect = lower value 0.991 | S. cerevisiae deletion strains, locus YPL051W, strain arl3, stronger effect = lower value 1.01 | S. cerevisiae deletion strains, locus YPL055C, strain LGE1, stronger effect = lower value 1 | S. cerevisiae deletion strains, locus YPL078C, strain atp4, stronger effect = lower value 1.02 | S. cerevisiae deletion strains, locus YPL106C, strain sse1, stronger effect = lower value 0.977 | S. cerevisiae deletion strains, locus YPL240C, strain hsp82, stronger effect = lower value 1.01 | S. cerevisiae deletion strains, locus YPL241C, strain CIN2, stronger effect = lower value 0.995 | S. cerevisiae deletion strains, locus YPL256C, strain CLN2, stronger effect = lower value 0.987 | S. cerevisiae deletion strains, locus YPR119W, strain clb2, stronger effect = lower value 1 | S. cerevisiae deletion strains, locus YPR141C, strain kar3, stronger effect = lower value 0.98 | S. cerevisiae deletion strains, locus YPR163C, strain tif3, stronger effect = lower value 0.983 | S. cerevisiae deletion strains, locus YPR167C, strain met16, stronger effect = lower value 1 | S. cerevisiae deletion strains, strain wtn01, stronger effect = lower value 1.03 | S. cerevisiae strains, strain wild type, stronger effect = lower value 0.989
